Results: PubChem BioAssay AID1159580 (chemical genetic matrix, 2015)
The whole screen tested about 5,500 compounds, of which about 2,000 (36%) were called active. Inconclusive results (about 18%) are left out. Cut-off read from the data, not from the text of the source: active = normalized growth mostly below about 0.91 (no sharp cut-off); inconclusive = no clear call, values can overlap the other calls; inactive = mostly above about 0.92. The list shows a part of the results.

Assay: chemical genetic growth profiling, strain panel (AID 1159580);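 note: tested at 20 µM; growth read once vehicle control cultures reached saturation at 30 °C; 1 = growth at the plate median or of vehicle wells; lower values mean less growth of the strain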
Details: growth OD

Measured: normalized growth

O=C(O)c1cc(=O)c2c(OCC(O)COc3cccc4oc(C(=O)O)cc(=O)c34)cccc2o1
inactive: S. cerevisiae deletion strains, locus YKL009W, strain mrt4, active compounds read low 1.01 | S. cerevisiae deletion strains, locus YKL068W, active compounds read low 1.01 | S. cerevisiae deletion strains, locus YKL085W, strain MDH1 (second series), active compounds read low 1.03 | S. cerevisiae deletion strains, locus YKL085W, strain MDH1, active compounds read low 1.03 | S. cerevisiae deletion strains, locus YKL160W, strain elf1, active compounds read low 0.972 | S. cerevisiae deletion strains, locus YKL190W, strain CNB1, active compounds read low 1 | S. cerevisiae deletion strains, locus YKR001C, strain vps1, active compounds read low 1.02 | S. cerevisiae deletion strains, locus YKR026C, strain gcn3, active compounds read low 0.968 | S. cerevisiae deletion strains, locus YKR091W, strain srl3, active compounds read low 0.983 | S. cerevisiae deletion strains, locus YLL001W, strain dnm1, active compounds read low 0.935 | S. cerevisiae deletion strains, locus YLL026W, active compounds read low 0.991 | S. cerevisiae deletion strains, locus YLL041C, strain sdh2, active compounds read low 0.973 | S. cerevisiae deletion strains, locus YLR027C, strain aat2, active compounds read low 0.983 | S. cerevisiae deletion strains, locus YLR039C, strain RIC1, active compounds read low 1 | S. cerevisiae deletion strains, locus YLR058C, strain SHM2, active compounds read low 1.01 | S. cerevisiae deletion strains, locus YLR102C, strain apc9, active compounds read low 1.02 | S. cerevisiae deletion strains, locus YLR113W, strain HOG1, active compounds read low 0.998 | S. cerevisiae deletion strains, locus YLR221C, strain rsa3, active compounds read low 1.02 | S. cerevisiae deletion strains, locus YLR258W, strain gsy2, active compounds read low 0.983 | S. cerevisiae deletion strains, locus YLR262C, strain YPT6 (second series), active compounds read low 0.933 | S. cerevisiae deletion strains, locus YLR262C, strain YPT6, active compounds read low 1.05 | S. cerevisiae deletion strains, locus YLR268W, strain sec22, active compounds read low 1.04 | S. cerevisiae deletion strains, locus YLR320W, strain mms22, active compounds read low 0.985 | S. cerevisiae deletion strains, locus YLR330W, strain CHS5, active compounds read low 1.01 | S. cerevisiae deletion strains, locus YLR342W, strain FKS1 (second series), active compounds read low 1.01 | S. cerevisiae deletion strains, locus YLR342W, strain FKS1, active compounds read low 0.95 | S. cerevisiae deletion strains, locus YLR357W, strain rsc2, active compounds read low 1.01 | S. cerevisiae deletion strains, locus YLR370C, strain arc18, active compounds read low 0.974 | S. cerevisiae deletion strains, locus YLR371W, strain rom2, active compounds read low 1.02 | S. cerevisiae deletion strains, locus YLR384C, strain iki3, active compounds read low 0.961 | S. cerevisiae deletion strains, locus YLR418C, strain cdc73, active compounds read low 1.02 | S. cerevisiae deletion strains, locus YML016C, strain PPZ1, active compounds read low 1.01 | S. cerevisiae deletion strains, locus YML032C, strain rad52, active compounds read low 1.02 | S. cerevisiae deletion strains, locus YML120C, strain ndi1, active compounds read low 0.966 | S. cerevisiae deletion strains, locus YML124C, strain tub3, active compounds read low 1.01 | S. cerevisiae deletion strains, locus YMR058W, strain fet3, active compounds read low 0.967 | S. cerevisiae deletion strains, locus YMR078C, strain ctf18, active compounds read low 1.04 | S. cerevisiae deletion strains, locus YMR125W, strain sto1, active compounds read low 0.99 | S. cerevisiae deletion strains, locus YMR129W, active compounds read low 0.975 | S. cerevisiae deletion strains, locus YMR205C, strain PFK2, active compounds read low 0.982 | S. cerevisiae deletion strains, locus YMR223W, strain ubp8, active compounds read low 1.03 | S. cerevisiae deletion strains, locus YMR231W, strain pep5, active compounds read low 0.971 | S. cerevisiae deletion strains, locus YMR307W, strain GAS1, active compounds read low 1.09 | S. cerevisiae deletion strains, locus YNL067W, strain RPL9B, active compounds read low 1.01 | S. cerevisiae deletion strains, locus YNL071W, strain lat1, active compounds read low 0.989 | S. cerevisiae deletion strains, locus YNL128W, strain TEP1, active compounds read low 1.02 | S. cerevisiae deletion strains, locus YNL183C, strain NPR1, active compounds read low 0.952 | S. cerevisiae deletion strains, locus YNL209W, strain ssb2, active compounds read low 1.01 | S. cerevisiae deletion strains, locus YNL233W, strain BNI4, active compounds read low 1.02 | S. cerevisiae deletion strains, locus YNL248C, strain rpa49, active compounds read low 1 | S. cerevisiae deletion strains, locus YNL250W, strain rad50, active compounds read low 1.07 | S. cerevisiae deletion strains, locus YNL271C, strain bni1, active compounds read low 1.03 | S. cerevisiae deletion strains, locus YNL298W, strain CLA4, active compounds read low 1.01 | S. cerevisiae deletion strains, locus YNL307C, strain MCK1, active compounds read low 1.02 | S. cerevisiae deletion strains, locus YNL322C, strain KRE1 (second series), active compounds read low 0.953 | S. cerevisiae deletion strains, locus YNL322C, strain KRE1, active compounds read low 1.01 | S. cerevisiae deletion strains, locus YNR049C, strain mso1, active compounds read low 0.967 | S. cerevisiae deletion strains, locus YNR052C, strain pop2, active compounds read low 1.01 | S. cerevisiae deletion strains, locus YOL006C, strain TOP1, active compounds read low 1.01 | S. cerevisiae deletion strains, locus YOL012C, strain htz1 0.937 | S. cerevisiae deletion strains, locus YOL147C, strain pex11, active compounds read low 1.03 | S. cerevisiae deletion strains, locus YOR001W, strain rrp6, active compounds read low 0.936 | S. cerevisiae deletion strains, locus YOR061W, strain CKA2, active compounds read low 1.01 | S. cerevisiae deletion strains, locus YOR069W, strain VPS5, active compounds read low 1.01 | S. cerevisiae deletion strains, locus YOR070C, strain gyp1, active compounds read low 0.987 | S. cerevisiae deletion strains, locus YOR080W, strain dia2, active compounds read low 0.968 | S. cerevisiae deletion strains, locus YOR083W, strain WHI5, active compounds read low 0.961 | S. cerevisiae deletion strains, locus YOR106W, strain vam3, active compounds read low 0.957 | S. cerevisiae deletion strains, locus YOR136W, strain idh2, active compounds read low 1.03 | S. cerevisiae deletion strains, locus YOR144C, strain elg1, active compounds read low 1.02 | S. cerevisiae deletion strains, locus YOR184W, strain ser1, active compounds read low 1.03 | S. cerevisiae deletion strains, locus YOR231W, strain MKK1, active compounds read low 1 | S. cerevisiae deletion strains, locus YOR265W, strain rbl2, active compounds read low 0.984 | S. cerevisiae deletion strains, locus YOR270C, strain vph1, active compounds read low 0.946 | S. cerevisiae deletion strains, locus YOR290C, strain snf2, active compounds read low 1.02 | S. cerevisiae deletion strains, locus YOR316C, strain cot1, active compounds read low 1.03 | S. cerevisiae deletion strains, locus YPL051W, strain arl3, active compounds read low 0.99 | S. cerevisiae deletion strains, locus YPL055C, strain LGE1, active compounds read low 1.01 | S. cerevisiae deletion strains, locus YPL078C, strain atp4, active compounds read low 0.933 | S. cerevisiae deletion strains, locus YPL106C, strain sse1, active compounds read low 1 | S. cerevisiae deletion strains, locus YPL240C, strain hsp82, active compounds read low 1 | S. cerevisiae deletion strains, locus YPL241C, strain CIN2, active compounds read low 1.01 | S. cerevisiae deletion strains, locus YPL256C, strain CLN2, active compounds read low 1 | S. cerevisiae deletion strains, locus YPR119W, strain clb2, active compounds read low 1.03 | S. cerevisiae deletion strains, locus YPR141C, strain kar3, active compounds read low 1.03 | S. cerevisiae deletion strains, locus YPR163C, strain tif3, active compounds read low 1.02 | S. cerevisiae deletion strains, locus YPR167C, strain met16, active compounds read low 1.03 | S. cerevisiae deletion strains, strain wtn01, active compounds read low 0.999 | S. cerevisiae strains, strain wild type, active compounds read low 1.01
